Mtb hypoxia inh = PubChem AID 1159583. M. tuberculosis hypoxia-regulated fluorescent reporter, fluorescence. fluorescence inhibition, % (concentration not given with the values). actives 0.1% (n = 300,000); in the data active = fluorescence inhibition mostly above about 23%, no sharp cut-off; inactive = mostly below about 17%
RecA intein inh = Mtb RecA intein splicing inhibitors, primary screen, biochemical, fluorescence, HTS; Protein RecA (Mycobacterium tuberculosis (strain ATCC 25618 / H37Rv)), P9WHJ3; cell-free RecA intein splicing; inhibition, % (no concentration beside the values); actives 0.75% (n = 290,000); in the data active = inhibition above about 30%; inconclusive = no clear call, values can overlap the other calls;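 note: 0% = vehicle wells and 100% = reference inhibitor control wells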
Rv3671c inh = Rv3671c serine protease inhibitors, primary screen, biochemical, fluorescence polarization, M. tuberculosis H37Rv. P9WHR9. inhibition, % at 5.96 µM. actives 0.048% (n = 320,000); in the data active = inhibition above about 38%;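 note: extracellular domain of Rv3671c used as enzyme; 0% = enzyme with DMSO and 100% = no enzyme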
Mtb UGM inh = M. tuberculosis UGM enzyme inhibitors, primary screen, biochemical, fluorescence polarization, single point; UDP-galactopyranose mutase (Mycobacterium tuberculosis (strain ATCC 25618 / H37Rv)), …; purified UGM, fluorescence polarization probe displacement; inhibition, % at 10 µM; actives 0.06% (n = 320,000); AID 504406, 2011; in the data active = inhibition above about 10%, passing the limit was not always enough; inconclusive = no clear call, values can overlap the other calls
Target sequence (P9WIQ1 whole entry, looked up): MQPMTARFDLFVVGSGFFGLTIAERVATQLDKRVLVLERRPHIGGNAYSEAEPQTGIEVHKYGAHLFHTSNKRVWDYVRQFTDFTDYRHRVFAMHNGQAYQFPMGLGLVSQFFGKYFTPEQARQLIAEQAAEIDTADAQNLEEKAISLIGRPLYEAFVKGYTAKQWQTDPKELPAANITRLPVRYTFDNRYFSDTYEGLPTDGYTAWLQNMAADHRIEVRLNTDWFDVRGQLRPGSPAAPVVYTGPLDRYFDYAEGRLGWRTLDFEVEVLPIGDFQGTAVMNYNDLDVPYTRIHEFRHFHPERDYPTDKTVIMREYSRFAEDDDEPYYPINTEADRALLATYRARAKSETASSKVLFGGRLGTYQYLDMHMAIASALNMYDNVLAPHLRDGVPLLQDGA
FadD28 FP inh = inhibitors of FadD28 bisubstrate probe binding, primary screen, biochemical, fluorescence polarization, single point; Mycobacterium tuberculosis FadD28 fatty-acid-AMP ligase; actives 0.22% (n = 360,000); inhibition, % at 12.5 µM; in the data active = inhibition above about 8.5%, passing the limit was not always enough; inconclusive = no clear call, values can overlap the other calls
Starred values were filed as active, the others as inactive; ? = inconclusive; · = no result given. Compounds with a hit are over-represented: about 0.92% of the library has one in this group of screens.

SMILES	Mtb hypoxia inh	RecA intein inh	Rv3671c inh	Mtb UGM inh	FadD28 FP inh
O=C(COC(=O)c1ccc(Cl)cc1)NC(=O)NC1CCCC1	7.6	·	·	·	-2.9
C/C(=N\NC(=O)c1ccc([N+](=O)[O-])cc1)c1cc2ccccc2oc1=O	·	86.5*	-2.5	-1.0	-0.2
C#CCOCCOCCOCCNc1nc(N2CCN(C(=O)CCCCCCCCCCNC(=O)[C@H](CCCCN)n3cc(CCO)nn3)CC2)nc(N2CCN(C(=O)CCCCCCCCCCNC(=O)[C@H](CCCN=C(N)N)n3cc(C[C@@H](C)CC)nn3)CC2)n1	·	·	-19.9	2.4	-11.9
CC[C@@]12C(=O)N(c3ccccc3)C(=O)N1C(c1ccc(Br)cc1)C1C(=O)N(C(C)(C)C)C(=O)C12 (stereo not given in full)	-6.5	·	·	·	·
CCn1c2ccccc2c2cc(C=Nn3c(-c4cc(C)[nH]n4)n[nH]c3=S)ccc21	8.1	·	·	·	·
N#C/C(=C\c1ccc2c(c1)OCO2)C(N)=S	6.8	1.0	3.8	0.5	-4.7
N#CCC(Cc1ccccc1)N1CCC(O)CCC1=O (stereo not given)	17.9	·	·	·	·
COc1ccc(C(=O)Oc2ccc(/C=N/Nc3ccc(Cl)c(C(=O)O)c3)cc2OC)cc1	·	6.8	16.5	-2.3	9.5*
Cc1[nH]n(-c2ccccc2)c(=O)c1C(c1ccccc1[N+](=O)[O-])C(C#N)C#N (stereo not given)	5.4	64.1*	-28.4	0.7	-0.4
CCOC(=O)C1=C(C)N=c2sc(=Cc3cccc([N+](=O)[O-])c3O)c(=O)n2C1c1ccc(OC)cc1OC (stereo not given)	40.6*	·	·	·	·
CCn1nc(-c2ccccc2)nc2c(=O)n(C)c(=O)nc1-2	-5.0	94.5*	-176.7	7.0	·
O=C(CCl)N1N=C(c2ccco2)CC1c1ccco1 (stereo not given)	·	53.9*	2.4	2.6	-0.2
COc1ccc(CNC(=O)c2ccc(Cl)c(S(=O)(=O)N3CCCCCC3)c2)cc1	·	·	·	·	8.7*
Nc1ccc(S(=O)(=O)Nc2nc3ccccc3o2)cc1	74.6*	-1.0	6.8	3.8	4.6
Nc1ccc(-c2nc3c(Cl)c(N)ccc3[nH]2)cc1	3.3	-1.9	-5.0	0.8	11.4*
Cc1ccc(S(=O)(=O)NN=Cc2cccc(OC3CSC3)c2)cc1	11.3	·	·	·	·
Cc1ccc(C)c(N2CCN(C(=O)c3cc4ccccn4n3)CC2)c1	-0.8	-9.4	3.6	26.9*	-2.2
COC(=O)CSc1nnc(C)c(=O)[nH]1	-3.6	1.2	-1.8	3.0	-3.1
Cc1nn(C(=O)CNS(=O)(=O)c2ccccc2)c(C)c1Sc1ccc(Cl)cc1	13.2	32.0*	4.7	2.9	-3.8
CCCCNC(=S)NN=Cc1ccc(C#N)cc1	4.2	·	·	·	·
CC(C)CC(COc1ccccc1)N1CCN(CC(C)C)CCC1=O (stereo not given)	7.0	·	·	·	·
C#CCOCCOCCOCCNc1nc(N2CCN(C(=O)C(CO)n3cc(C(N)C(C)C)nn3)CC2)nc(N2CCN(C(=O)C(C(C)O)n3cc(C(N)CCCCN)nn3)CC2)n1 (stereo not given)	5.3	·	·	·	·
COc1ccc2ccccc2c1C=NNC(=O)c1cccc([N+](=O)[O-])c1	3.8	·	·	·	·
O=C(O)C1Nc2c(cccc2C(F)(F)F)C2C=CCC12 (stereo not given)	·	9.6	·	2.1	·
CCCc1nnc(NC(=O)c2c(O)c3cccc4c3n(c2=O)CC4)s1	56.0*	-1.0	2.9	3.1	·
SMILES	Mtb hypoxia inh	RecA intein inh	Rv3671c inh	Mtb UGM inh	FadD28 FP inh
CC(=O)Nc1cccc(/C(C)=N/Nc2ccc(S(=O)(=O)Nc3ccccc3C(=O)O)cc2[N+](=O)[O-])c1	·	·	·	·	18.9*
Cc1cc(C(=O)OC2C(C)NS(=O)(=O)C3CC4C=C[C@]23O4)cc([N+](=O)[O-])c1 (stereo not given in full)	-2.1	·	·	·	·
CCOc1cc(/C=N/Nc2ccc(S(=O)(=O)Nc3ccccc3C(=O)O)cc2[N+](=O)[O-])cc(Cl)c1O	·	·	·	·	25.1*
CN(C(=O)c1cccc(COc2ccc(Cl)cc2Cl)c1)c1ccccc1	-4.9	35.5*	-19.0	-1.0	-1.6
Cc1ccc(CSc2nnc(SCC(=O)NN=Cc3c(C)nn(-c4ccccc4)c3C)s2)cc1	8.7	·	·	·	·
COc1ccc(C(=O)Nc2nc(C)c3cc4c(cc3n2)OCO4)cc1	37.6*	-1.4	-5.7	-0.3	-0.9
CCCCCCCCCCCCCCCCCCNc1ccn(C2OC(COP(=O)(O)OCC3OC(n4cc(F)c(=O)[nH]c4=O)CC3O)C(O)C2O)c(=O)n1 (stereo not given)	·	·	·	·	53.4*
O=C(NC(=C(Cl)Cl)S(=O)(=O)c1ccc(Cl)cc1)c1ccccc1	-0.3	30.2*	1.9	-0.2	-5.8
COc1cc(/C=N\NC(=O)c2ccc(Cl)cc2)ccc1Oc1ccc([N+](=O)[O-])cn1	·	-1.7	-5.4	2.0	-2.6
